Test results published in PubChem BioAssay (NCATS).
Results filed as inconclusive are left out. Activity calls are given as the source filed them. The call rests on the fitted dose curve; in most records, active means well fitted inhibition curve with a large enough effect; inconclusive means small, poorly fitted or top-dose-only effect; inactive means flat fitted curve, though single readings scatter.

Assay: P-glycoprotein substrates identified in KB-8-5-11 adenocarcinoma cell line, qHTS therapeutic library screen (AID 1346987); further: nearly all actives have a fitted effect of over 65% in size
Settings: KB-8-5-11 (P-gp overexpressing) viability, CellTiter-Glo, 72 h; series mostly up to 44.5 µM; activity change, negative = cytotoxicity: at the top concentration
Text: The ATP-binding cassette transporters P-glycoprotein (P-gp) is known to limit brain penetration of many chemotherapy drugs. […] As such, we developed a high-throughput screen (HTS) to identify substrates of P-gp from a series of chemical libraries including the National Center for Advancing Translational Sciences Pharmaceutical Collection NPC, 2,816 compounds), testing a total of 10,804 compounds, most of which have known mechanisms of action. We used the CellTiter-Glo viability assay to test library compounds against the parental KB-3-1 human cervical adenocarcinoma cell line and the colchicine-selected sub-line KB-8-5-11 that over-expresses P-gp. KB-8-5-11 cells were also tested in the presence of a P-gp inhibitor (tariquidar) to assess reversability of transporter-mediated resistance. Of the tested compounds, a total of 90 P-gp substrates were identified including 55 newly identified P-gp substrates. Substrates were confirmed using an orthogonal killing assay against HEK-293 cells transfected with P-gp. As exemplars, we confirmed that […] (cyclin-dependent kinase inhibitor); AT9283, (Janus kinase 2/3 inhibitor); ispinesib (kinesin spindle protein inhibitor); gedatolisib (PKI-587, phosphoinositide 3-kinase/mammalian target of rampamycin inhibitor); GSK-690693 (AKT inhibitor); and KW-2478 (heat shock protein 90 inhibitor) were substrates , and direct ATPase stimulation was assessed. ABCG2 was also found to confer high levels of resistance to AT9283, GSK-690693 and gedatolisib, while ispinesib, AT7519 and KW-2478 were weaker substrates.
The HeLa derivative cell line, KB-3-1, and its colchicine-selected, P-gp-overexpressing subline, KB-8-5-11 were maintained in DMEM with 10% FCS and Pen/Strep with glutamine at 37 degree C in 5% CO2. For KB-8-5-11 cells, colchicine was added to the medium at a concentration of 100 ng/mL. HEK-293 cells transfected with empty vector (pcDNA) or vector containing human ABCB1 (MDR-19) or ABCG2 (R-5) have been described previously (Robey, Lin, Qiu, Chan & Bates, 2011) and were maintained in EMEM supplemented with 10% FCS, Pen/Strep and glutamine with 2 mg/ml G418 to select for the expression of the transporter. Cultures were confirmed to be free of mycoplasma infection using the MycoAlert Mycoplasma Detection Kit (Lonza, Walkersville, MD). For the screen, assay medium was identical to culture medium except for KB-8-5-11 where colchicine was excluded from the medium.
All cell lines were plated into 1536-well plates at 500 cells/well in 5 uL media. Compounds were then pinned in dose-response using a 1536-head pin tool (Kalypsis, San Diego, CA) and plates were incubated at 37 degree C in 5% CO2 for an additional 72 h. CellTiter-Glo reagent (Promega) was dispensed into the wells, incubated for 5 min and luminescence was read on a ViewLux instrument (Perkin-Elmer). Cytotoxic compounds were defined as those that yielded a curve class of -1.1, -1.2, -2.1, -2.2, -2.3, or -2.4, a maximum response of >50% and an AC50 of < 10 uM. Cherry-picked hits from screening analysis were tested with both the KB pair of cell lines, and the pcDNA (empty vector control) and MDR-19 (P-gp overexpressing) pair were tested, in the absence and presence of tariquidar.
On the % scale 0 is the no-effect control and ±100 the full control effect; potency means the concentration at half of the fitted maximal effect.

Row | Structure (SMILES) | activity change, negative = cytotoxicity | Potency | outcome
1 | C[C@@H](O)[C@H]1C(=O)N2C(C(=O)[O-])=C(SC3Cn4cnc[n+]4C3)[C@H](C)[C@H]12 (stereo not given in full) | -5.14% (inactive) |  | 
2 | O=C(OC1C[C@@H]2CC3C[C@H](C1)N2CC3=O)c1c[nH]c2ccccc12 (stereo not given in full) | 0.42% (inactive) |  | 
3 | CCC(Cc1c(I)cc(I)c(O)c1I)C(=O)O (stereo not given) | 6.03% (inactive) |  | 
4 | C[C@@H]1NC(=O)[C@@H](N)CNC(=O)[C@H](C2CCNC(N)=N2)NC(=O)/C(=C/NC(N)=O)NC(=O)[C@H](CNC(=O)C[C@@H](N)CCCN)NC1=O (stereo not given in full) |  | inactive | 
5 | CCCCO | -2.07% (inactive) |  | 
6 | CC[C@@H]1/C=C(\C)C[C@H](C)C[C@H](OC)[C@H]2O[C@@](O)(C(=O)C(=O)N3CCCC[C@H]3C(=O)O[C@H](/C(C)=C/[C@@H]3CC[C@@H](Cl)[C@H](OC)C3)[C@H](C)[C@@H](O)CC1=O)[C@H](C)C[C@@H]2OC | 4.43% (inactive) |  | 
7 | NC(=S)NS(=O)(=O)c1ccc(N)cc1 | 11.2% (inactive) |  | 
8 | O=C1CC[C@@H](C(=O)N[C@H]2C[C@@H]2c2ccccc2)N1 | -22.5% (inactive) |  | 
9 | Cc1c(Cl)cccc1Nc1ncccc1C(=O)O | 0.913% (inactive) |  | 
10 | OCCOCCOCCO | -0.455% (inactive) |  | 
11 | CCC[C@@H]1C[C@@H](C(=O)N[C@@H]([C@H]2O[C@H](SC)[C@H](O)[C@@H](O)[C@H]2O)[C@H](C)Cl)N(C)C1 | 1.83% (inactive) |  | 
12 | CCCC(=O)Nc1c(I)cc(I)c(CC(CC)C(=O)O)c1I (stereo not given) | 2.1% (inactive) |  | 
13 | CCCCCCCCCCCCCCCCCC[N+](C)(C)CCC[Si](OC)(OC)OC | -12.3% (inactive) |  | 
14 | CCOC(=O)c1cc(-c2ccccc2)nc2ccc(C)cc12 | -1.38% (inactive) |  | 
15 | Nc1nc(NC2CC2)c2ncn([C@@H]3C=C[C@@H](CO)C3)c2n1 | -5.92% (inactive) |  | 
16 | CCC(C)[C@@H](N)C(=O)O (stereo not given in full) | -2.99% (inactive) |  | 
17 | CC(CCc1ccc(O)cc1)NCC(O)c1ccc(O)cc1 (stereo not given) | 22.2% (inactive) |  | 
18 | CC(C)(O/N=C(\C(=O)N[C@@H]1C(=O)N2C(C(=O)[O-])=C(C[n+]3ccccc3)CS[C@H]12)c1csc(N)n1)C(=O)O | 2.94% [at 17.3 µM] (inactive) |  | 
19 | CC(CC=O)CCCC(C)(C)O (stereo not given) | 10.1% (inactive) |  | 
20 | CN[C@@H]1[C@H](O[C@H]2[C@H](O[C@H]3[C@H](O)[C@@H](O)[C@H](N=C(N)N)[C@@H](O)[C@@H]3N=C(N)N)O[C@@H](C)[C@]2(O)C=O)O[C@@H](CO)[C@H](O)[C@H]1O |  |  | inactive [setting not given]

Row | Structure (SMILES) | activity change, negative = cytotoxicity | Potency | outcome
21 | CC(=O)Nc1ccc(OC(=O)c2ccccc2O)cc1 | -4.65% (inactive) |  | 
22 | CCCCCCCCCCCC(=O)N(CCO)CCO | -1.79% (inactive) |  | 
23 | C=N[C@@H](C(=O)N[C@@H]1C(=O)N2[C@@H]1SC(C)(C)[C@@H]2C(=O)O)c1ccccc1 | 21.1% (inactive) |  | 
24 | CC(C)(COP(=O)(O)OP(=O)(O)OC[C@H]1O[C@@H](n2cnc3c(N)ncnc32)[C@H](O)[C@@H]1OP(=O)(O)O)C(O)C(=O)NCCC(=O)NCCS (stereo not given in full) | 0.68% (inactive) |  | 
25 | COC(=O)CC[C@H](N)C(=O)O | 0.695% (inactive) |  | 
26 | CCCCCCOC(=O)c1cccnc1 | 7.46% (inactive) |  | 
27 | CCN(CC)C(=O)c1cccnc1 | -4.64% (inactive) |  | 
28 | CC1(C)C(\C=C/C=C\C=C/C=C2/N(CCCCS(=O)(=O)O)c3ccc4ccccc4c3C2(C)C)=[N+](CCCCS(=O)(=O)[O-])c2ccc3ccccc3c21 | -3.93% (inactive) |  | 
29 | O=S(=O)(O)CCCS(=O)(=O)O | 3.04% (inactive) |  | 
30 | O=C(O)CN(CC(=O)O)CC1=CC2C(=CC1=O)Oc1cc(O)c(CN(CC(=O)O)CC(=O)O)cc1C21OC(=O)c2ccccc21 (stereo not given) | 9.61% (inactive) |  | 
31 | COC(=O)c1ccccc1O | -7.18% (inactive) |  | 
32 | CN1c2c(nc(N)[nH]c2=O)NCC1CNc1ccc(C(=O)NC(CCC(=O)O)C(=O)O)cc1 (stereo not given) | -4.28% (inactive) |  | 
33 | C[C@]12CC[C@@H]3c4ccc(O)cc4CC[C@H]3[C@@H]1CC[C@@H]2OP(=O)(O)O |  | 20.6 µM (active) | 
34 | N=C(N)n1cccn1 | 1.32% (inactive) |  | 
35 | CCCOc1cc(N)ccc1C(=O)OCCN(CC)CC | -16.7% [at 17.3 µM] (inactive) |  | 
36 | CCCCC[C@H](O)/C=C/[C@@H]1[C@H]2C/C(=C/CCCC(=O)O)O[C@H]2C[C@H]1O | -6.85% (inactive) |  | 
37 | CO[C@@]1(NC(=O)C2SC(=C(C(N)=O)C(=O)O)S2)C(=O)N2C(C(=O)O)=C(CSc3nnnn3C)CS[C@@H]21 (stereo not given in full) | 7.42% [at 17.3 µM] (inactive) |  | 
38 | CC(C)CCCCCCc1ccc(O)cc1 | -1.85% (inactive) |  | 
39 | CC12CCC(C[N+](C)(CCC[N+](C)(C)C)C1)C2(C)C (stereo not given) | -7.69% (inactive) |  | 
40 | Cc1ncc[nH]1 | 29.1% (inactive) |  | 
